Laboratory results from PubChem BioAssay AID540259 (Broad Institute, 2011).
Potency and affinity values are given separately. A number with no mark means an inactive call.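 How the source made its calls: active means cell killing, meaning signal decrease, with fitted half-maximal dose at or below ten times the top valid tested dose; inconclusive means poor fit, or flat curve with 30 to 70% signal loss; inactive means the rest.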

Test: ATP-based viability loss in HeLa cells – cell-based, CellTiter-Glo luminescence, cherry-pick samples, cytotoxicity control for MITF activator project, dose response (AID 540259);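 further: 0% = DMSO neutral control and -100% = mitoxantrone positive control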
Details: 24 h; series mostly up to 35 µM; activity change, negative = cytotoxicity: at the top concentration

Compared with COc1ccc(/C=C2\CCn3c2nc2ccccc2c3=O)cc1OC, CCC(=O)c1ccc(OCc2ccccc2)c(OC)c1 is lower in “activity change, negative = cytotoxicity” value: 11.3% for the first, -0.933% for the second.

Going from c1ccc(CSCc2cn3ccsc3n2)cc1 to Clc1ccc(SCc2cn3ccccc3n2)cc1, the “activity change, negative = cytotoxicity” value rises from 4.42% to 7.64%.

First: COc1ccc(NC(=O)C2Cc3ccccc3O/C2=N\O)cc1 (configuration not stated)
Second: Fc1ccccc1Nc1nc2ccccc2o1
The “activity change, negative = cytotoxicity” value of the first is higher: 4.44% for the first, -19.8% for the second.

First: CSc1nc2ccc(NC(=O)c3cccs3)cc2s1
Second: COc1ccc(/C(N)=N/OC(=O)c2cccs2)cc1OC
The “activity change, negative = cytotoxicity” value of the first is higher: -0.438% for the first, -1.87% for the second.

Compared with CC(C)(C)C(=O)N1CCN(c2nc3ccccc3s2)CC1, O=C(Oc1ccc2ccccc2c1Cl)N1CCCCCC1 is lower in “activity change, negative = cytotoxicity” value: -0.769% for the first, -3.74% for the second.

Compared with Cc1ccc(Nc2nc(CSc3n[nH]c(N)n3)cs2)cc1, Nc1nc(COc2ccc3ccccc3c2)cs1 is higher in “activity change, negative = cytotoxicity” value: 4.55% for the first, 4.74% for the second.

Compared with CCN(CC)c1ccc(C(=O)NNC(=O)c2cccn2C)cc1, CC(=O)c1cccc(NC(=O)c2cc3nc(C)cc(C)n3n2)c1 is lower in “activity change, negative = cytotoxicity” value: 6.62% for the first, -6.5% for the second.

Going from CC1CCN(C(=O)Nc2ccc3nsnc3c2)CC1 to C/C(=C\C(=O)c1cccnc1)Nc1ccc(C)c(C)c1, the “activity change, negative = cytotoxicity” value falls from 7.47% to 4.55%.

First: Cc1ccc(-c2csc(C(C#N)=C3CCCC3)n2)cc1
Second: Cc1cc(Cl)ccc1OCc1cn2cccnc2n1
The “activity change, negative = cytotoxicity” value of the first is lower: -7.26% for the first, 14.3% for the second.

First: COCc1nn2c(N)c(-c3ccccc3)cnc2c1-c1ccccc1
Second: Clc1ccccc1OCc1nnc(-c2ccccc2Br)o1
The “activity change, negative = cytotoxicity” value of the first is higher: 6.09% for the first, -2% for the second.

For CCN(CC)C(=O)CCc1nnc(Cc2cccc(C(F)(F)F)c2)o1, the “activity change, negative = cytotoxicity” value was -0.229%.

For Cc1ccc(-c2nn(-c3ccccc3)cc2/C=N/O)cc1, the “activity change, negative = cytotoxicity” value was 27.1% [at 11 µM].
